The whole screen tested about 310,000 compounds, of which about 14,000 (4.5%) showed an effect of 50% or more. Effects have a minus sign here. What follows is part of a selection rich in strong results, with near analogues and random picks from the rest.
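Further: peak tail current of the secondary pulse compared with the same well before compound.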

For this test, the target named is human ether-à-go-go-related gene (hERG) potassium channel (human, UniProt Q12809). In words: primary screen, population patch clamp on CHO cells stably expressing hERG; higher = less effect of the substance.
Chain of human ether-à-go-go-related gene (hERG) potassium channel (Q12809 whole entry, looked up): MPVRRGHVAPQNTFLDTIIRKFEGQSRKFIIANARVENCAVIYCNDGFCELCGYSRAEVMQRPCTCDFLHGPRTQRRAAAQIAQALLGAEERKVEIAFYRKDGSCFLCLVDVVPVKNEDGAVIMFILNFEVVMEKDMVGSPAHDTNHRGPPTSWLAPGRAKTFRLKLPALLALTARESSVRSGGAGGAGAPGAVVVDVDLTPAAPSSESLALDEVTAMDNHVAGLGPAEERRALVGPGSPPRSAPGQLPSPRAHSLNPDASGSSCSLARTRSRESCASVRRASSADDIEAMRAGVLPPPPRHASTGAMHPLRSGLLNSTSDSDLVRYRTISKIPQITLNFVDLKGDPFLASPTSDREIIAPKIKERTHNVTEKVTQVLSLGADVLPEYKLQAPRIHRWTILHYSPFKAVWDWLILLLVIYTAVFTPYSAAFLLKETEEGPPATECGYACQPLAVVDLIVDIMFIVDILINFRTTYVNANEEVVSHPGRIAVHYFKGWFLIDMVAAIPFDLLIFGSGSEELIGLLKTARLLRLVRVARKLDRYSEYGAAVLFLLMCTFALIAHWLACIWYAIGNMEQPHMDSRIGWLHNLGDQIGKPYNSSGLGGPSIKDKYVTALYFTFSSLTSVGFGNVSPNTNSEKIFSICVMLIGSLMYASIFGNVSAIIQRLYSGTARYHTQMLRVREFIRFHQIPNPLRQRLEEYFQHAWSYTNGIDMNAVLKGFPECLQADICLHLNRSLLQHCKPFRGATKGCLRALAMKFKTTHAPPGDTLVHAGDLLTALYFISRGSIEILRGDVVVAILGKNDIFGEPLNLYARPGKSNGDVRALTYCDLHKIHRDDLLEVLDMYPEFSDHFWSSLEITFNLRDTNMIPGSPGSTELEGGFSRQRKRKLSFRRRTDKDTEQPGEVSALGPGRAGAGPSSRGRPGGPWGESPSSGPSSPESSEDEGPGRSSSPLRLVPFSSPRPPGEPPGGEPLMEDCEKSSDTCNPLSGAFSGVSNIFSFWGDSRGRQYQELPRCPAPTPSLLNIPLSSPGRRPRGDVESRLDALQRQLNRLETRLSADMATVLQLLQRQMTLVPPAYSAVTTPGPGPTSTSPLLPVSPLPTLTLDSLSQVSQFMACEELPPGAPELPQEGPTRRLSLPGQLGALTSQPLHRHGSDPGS
`CC(=O)Oc1ccc2nc(CN3C(=O)c4ccc([N+](=O)[O-])cc4C3=O)oc(=O)c2c1`: the “hERG current change (%, negative = inhibition) at 10uM” value is reported as 10%.

In the case of `O=C(NC1CCCC1)C(c1cc2c(cc1[N+](=O)[O-])OCO2)N1CCCC1` (centres unmarked), the “hERG current change (%, negative = inhibition) at 10uM” value was 20.6%. With `CCc1nnc(NC(=O)CSc2nnc(CSc3nc(C)cc(C)n3)o2)s1` the figure was 3.21%.

Turning to `CCOc1ccccc1NC(=O)NCc1ccc2c(c1)OCO2`, the “hERG current change (%, negative = inhibition) at 10uM” value is 22.4%. With `C=CCn1c(NCc2ccccc2OC)nc2ccccc21` the figure was -18.9%.

`COc1ccc(NC(=O)CSc2nnc(-c3ccoc3C)n2CCc2ccccc2)cc1`: the “hERG current change (%, negative = inhibition) at 10uM” value is recorded as -54.3%. Consider `Cl.NCCCNc1ccc([N+](=O)[O-])cc1C(F)(F)F`, for which the “hERG current change (%, negative = inhibition) at 10uM” value turned out to be -15%.

Take `O=C(NCCN1CCOCC1)c1c(O)nc2ccccn2c1=O`: the “hERG current change (%, negative = inhibition) at 10uM” value is listed as 10.9%.

Regarding `COC(=O)c1ccccc1S(=O)(=O)N1CCC(C(=O)OC(C)C(=O)NC(N)=O)CC1` (centres unmarked), the “hERG current change (%, negative = inhibition) at 10uM” value stood at 29.7%. For `O=C(NC1CCCCC1)C(c1ccccn1)N(C(=O)c1csnn1)c1ccccc1` (centres unmarked), the “hERG current change (%, negative = inhibition) at 10uM” value was found to be 1.6%. With `OCCN(CCO)c1ncnc2c1sc1nc(N3CCOCC3)c3c(c12)CCCC3` the figure was -13.3%; with `O=c1cc(C(F)(F)F)c2sc(N3CCCCC3)nc2[nH]1`, 20.1%; with `O=C(c1ccccc1)c1ccc(N=Nc2c(O)[nH]c(=O)[nH]c2=O)cc1`, 1.15%.

Regarding `Cc1ccc(S(=O)(=O)N2CCCC2CNC(=O)c2ccc(F)c(F)c2)cc1` (centres unmarked), the “hERG current change (%, negative = inhibition) at 10uM” value is -52.5%.

Turning to `Cc1ccc(CN2CCN(/N=C\C=C\c3ccccc3)CC2)cc1`, the “hERG current change (%, negative = inhibition) at 10uM” value is reported as -72.2%.

In the case of `COc1cc(C2Nc3ccccc3C(=O)N2c2ccccc2)c(Br)cc1OCC(=O)O` (centres unmarked), the “hERG current change (%, negative = inhibition) at 10uM” value is listed as 0.108%. With `Cc1nc(SCC(=O)c2c(N)n(C3CC3)c(=O)[nH]c2=O)[nH]c(=O)c1CCO` the figure was 17%; with `Cc1ccccc1CN1CCN(CC(=O)NCCCN2CCN(c3ccc(F)cc3)CC2)C1=O`, -71.2%.

On to `COCCn1c(SCC(=O)N2CCCCC2)nc2c(c1=O)SC(C)C2` (centres unmarked), for which the “hERG current change (%, negative = inhibition) at 10uM” value amounted to 9.29%. The value for `CCCc1ccc(S(=O)(=O)N/N=C\c2ccc3c(c2)OCO3)cc1` was -0.771%.

Turning to `COCCn1c(-c2ccc(OC)c(OC)c2)nc2ccccc21`, the “hERG current change (%, negative = inhibition) at 10uM” value was -21.6%. With `O=C(Nc1cc(Cl)ccc1N1CCOCC1)c1cccnc1Cl`, the “hERG current change (%, negative = inhibition) at 10uM” value is listed as 1.8%.

Take `Cc1ccc(NC(=O)CCS(=O)(=O)c2cccc3nonc23)c(Br)c1`: the “hERG current change (%, negative = inhibition) at 10uM” value turned out to be 6.97%.

The record behind these values is PMC4336329 (PLoS ONE, 2015).
